Screening data: PubChem, National Center for Advancing Translational Sciences (NCATS)
The list is not random: actives were taken first. Their share in the collection is about 21%.
D3 ag = activates the human D3 dopamine receptor. P35462. D3R DiscoveRx beta-arrestin cells, luminescence, 90 min. max activation, %. 410,000 compounds, 0.58% hits; in the data active means max activation above about 30%; further: 0% is about no effect
Target sequence (P35462 whole entry, looked up): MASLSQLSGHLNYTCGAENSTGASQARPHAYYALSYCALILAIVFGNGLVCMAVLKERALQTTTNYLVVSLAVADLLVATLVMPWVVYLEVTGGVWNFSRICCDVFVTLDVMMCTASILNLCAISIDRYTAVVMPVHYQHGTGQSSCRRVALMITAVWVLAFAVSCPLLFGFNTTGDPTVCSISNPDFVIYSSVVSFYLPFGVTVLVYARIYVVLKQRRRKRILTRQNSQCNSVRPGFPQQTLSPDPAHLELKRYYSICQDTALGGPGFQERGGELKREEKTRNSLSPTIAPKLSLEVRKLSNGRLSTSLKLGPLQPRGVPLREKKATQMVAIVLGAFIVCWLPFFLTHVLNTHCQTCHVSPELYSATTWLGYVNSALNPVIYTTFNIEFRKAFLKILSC
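Cells at 1500/well, incubated overnight, then treated with pinned compounds (dopamine as control) for 90 min at 37 degrees C. DiscoveRx reagent added for 30 - 60 minutes at room temperature; luminescence read.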
IL-1B inflam inh = inhibitors of inflammasome signaling (IL-1 beta secretion) | THP-1 LPS/ATP IL-1B secretion, AlphaLISA, 16 h; active compounds read low | 360,000 compounds, 4.7% hits | activity change, % at 57.5 µM | AID 743279; in the data active means activity change below about -50%; inconclusive means mostly about -30% to -49%; further: on the % scale 0 is the no-effect control and ±100 the full control effect
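THP-1 cells pretreated 1 hr with compounds (up to 57.5 uM final), then stimulated with LPS (250 ng/mL final) plus ATP (1.25 mM final); secreted IL-1B measured by AlphaLISA after 16 hr, decreased signal indicating inhibition.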
DT40 TDP1 CPT = growth inhibition of DT40 Tdp1-/-;hTDP1 cells with camptothecin (screen for TDP1 inhibitors); chicken DT40 Tdp1-/-;hTDP1 cells + 20 nM CPT, ATP luminescence, 48 h; Potency, µM (highest dose often 46.2 µM), for the others: at the highest dose activity change, negative = growth inhibition, most hits filed as inhibitors; 420,000 compounds, 12% hits; further: potency means the concentration at half of the fitted maximal effect; on the % scale 0 is the no-effect control and ±100 the full control effect; nearly all actives have a fitted effect of over 55% in size
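Chicken DT40 Tdp1-/- cells complemented with human TDP1, 400 cells/well, exposed to compounds plus 20 nM camptothecin for at least 48 h at 37 C; viability read as ATP content by CellTiter-Glo luminescence.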
DT40 TDP1 no CPT = qHTS for Inhibitors of human tyrosyl-DNA phosphodiesterase 1 (TDP1): qHTS in cells in absence of CPT | DT40 Tdp1-/- hTDP1 cells, no CPT, ATP luminescence, 48 h | Potency, µM (titrated, usually from 46.2 µM), inactives show top-dose activity change, negative = growth inhibition, hits mostly inhibitors | 420,000 compounds, 15% hits; further: potency means the concentration at half of the fitted maximal effect; on the % scale 0 is the no-effect control and ±100 the full control effect; nearly all actives have a fitted effect of over 55% in size
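Growth kinetics read by CellTiter-Glo luminescence after ≥48 hr at 37 °C. Cells: DT40 Tdp1-/- stably carrying human TDP1, 400 per well, compound exposure in the absence of CPT (DMSO vehicle).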
DRD3 antagonist = D3 dopamine receptor (human) antagonism; P35462; D3R cells, DiscoveRx beta-arrestin luminescence, antagonist mode; active compounds read low; max response, negative = inhibition, %; 360,000 compounds, 2.5% hits; in the data active means max response below about -50%; inconclusive means no clear call, values can overlap the other calls; further: on the % scale 0 is the no-effect control and ±100 the full control effect
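Cells expressing the human receptor were seeded at 1500 cells/well, incubated overnight at 37 degrees C in 5% CO2, then exposed to library compounds with dopamine controls for 90 minutes at 37 degrees C before luminescent detection.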
ClpP mod = qHTS Assay for Activators of ClpP; purified B. subtilis ClpP, FRET peptide cleavage, 20 min; Potency, µM (series often up to 57.5 µM), without a hit: top-dose activity change, negative = active; 340,000 compounds, 1.9% hits; ATP-dependent Clp protease proteolytic subunit (Bacillus subtilis (strain 168)), P80244; AID 651965, 2013; active means well fitted falling curve with a large enough effect; inconclusive means small, poorly fitted or top-dose-only effect; inactive means no such curve, though single readings can be large or run the other way; further: potency means the concentration at half of the fitted maximal effect; the source files actives as falling curves though it sought activators and does not explain the sign; nearly all actives have a fitted effect of over 65% in size
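Buffer: 100 mM Tris/HCl pH8, 100 mM KCl, 0.05% low protease BSA, 2.5% glycerol, 0.01% Tween-20. ClpP 10 microg/mL final; 20 min RT; delta FRET normalized to ADEP and DMSO controls.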
* marks the source's active call; other numbers are inactive results; u = inconclusive; x = no result given. Unless noted, the call rests on the fitted dose curve; in most records, active means well fitted inhibition curve with a large enough effect; inconclusive means small, poorly fitted or top-dose-only effect; inactive means flat fitted curve, though single readings scatter.

SMILES	D3 ag	IL-1B inflam inh	DT40 TDP1 CPT	DT40 TDP1 no CPT	DRD3 antagonist	ClpP mod
COc1ccc(C2NC(=O)NC(c3ccccc3)=C2c2nc3ccccc3s2)cc1 (stereo not given)	9.0	u	14.1µM*	u	6.9	-8.2%
CC(C)CC1C(=O)N(Cc2cn(CCC3OCCCO3)nn2)CCS(=O)(=O)N1Cc1ccc(-c2cccc(N(C)C)c2)cc1 (stereo not given)	3.6	21.2	11.0%	10.2%	16.1	-22.5%
COc1cccc(NC(=O)c2oc3ccccc3c2NC(=O)c2ccc(C(F)(F)F)cc2)c1	-5.5	x	u	u	x	u
CCOC(=O)/C=C1\Nc2ccccc2OC1=O	2.7	4.6	8.2µM*	10.3µM*	15.8	9.2%
Cc1ccc([N+](=O)[O-])cc1NC(=O)CCCOc1ccccc1	-1.1	-13.2	5.4%	-0.2%	-64.4*	-6.5%
Cc1nc(CC(=O)Nc2ccc(C)c(C)c2)cs1	3.5	x	7.6%	-14.6%	x	1.3%
Cc1ccccc1S(=O)(=O)N1C[C@H]2CON(C)[C@H]2C[C@H]1c1cccc(-c2ccc(C#N)cc2)c1	-0.7	-11.5	20.6µM*	u	0.6	-0.1%
COc1cccc(N=Nc2c(N)[nH]n3c(=O)c4c(nc23)CCCC4)c1	-0.3	-12.0	u	u	-5.4	x
COc1cc(NC(=O)CC[C@H]2O[C@@H](n3cnc4c(NC(=O)c5ccccc5)ncnc43)[C@H](O)[C@@H]2O)cc(OC)c1OC	-10.2	0.0	1.6%	-10.2%	-51.9*	-2.4%
Cc1ccc(N2CC(C(=O)Nc3nnc(SCC(N)=O)s3)CC2=O)cc1C (stereo not given)	-19.4	9.1	-16.6%	7.1%	0.0	-8.4%
Cc1ccc(C)c(CN2C(=O)CSc3ccc(C(=O)NCc4ccc(F)cc4)cc32)c1	-1.6	x	16.4µM*	u	x	2.5%
O=C(Nc1ccc(F)c(F)c1)C1CCN(S(=O)(=O)c2cccc3nonc23)CC1	-23.2	u	u	u	-2.0	-0.7%
N#C/C(=C\c1ccc(-c2nc3ccccc3s2)o1)C(N)=O	15.5	23.2	u	18.4µM*	1.6	0.0%
C=CC[C@H](CC(=O)N[C@H](CO)Cc1ccccc1)C(=O)N[C@H](COC(=O)[C@@H](CC=C)Cc1ccc(F)cc1)Cc1c[nH]c2ccccc12	8.5	-9.9	-2.0%	-10.5%	8.7	-2.4%
COc1ccc(CC(=O)N(Cc2ccccc2)c2cccc(C)c2)cc1OC	-0.5	u	u	14.6µM*	-1.2	-1.4%
COc1cc(S(=O)(=O)n2ccnc2C(C)C)ccc1Br	-0.4	x	9.6%	-1.9%	x	0.5%
CC(=O)c1c(O)cc(C)n(-c2ccc(F)cc2)c1=O	1.7	17.8	-4.4%	-29.7%	-9.1	-1.4%
Nc1ncnc(N)c1N=Nc1ccccc1	-1.1	-59.9*	23.1µM*	3.26µM*	15.5	x
Cc1ccn2c(=O)c(C(=O)NC(C)c3ccccc3)c(O)nc2c1 (stereo not given)	10.4	x	u	23.1µM*	x	4.0%
COc1cc2cc(CN(CCO)S(=O)(=O)c3ccccc3Cl)c(=O)[nH]c2cc1OC	-1.8	-4.7	0.8%	-16.6%	31.4	28.2µM*
CCCCc1ccc(NC(=O)CSC2=C(C#N)C(c3ccco3)C3=C(CCCC3=O)N2)cc1 (stereo not given)	-0.2	-86.0*	u	u	-4.5	-16.8%
COc1ccc(CC(=O)OCC(=O)Nc2cc(S(=O)(=O)N3CCOCC3)ccc2N2CCCC2)cc1	-3.8	22.8	0.3%	-7.5%	-8.1	x
